These results are taken from paper PMC7862700, “An all-to-all approach to the identification of sequence-specific readers for epigenetic DNA modifications on cytosine”.

What all share (assay): DAPPL (digital affinity profiling via proximity ligation, sequencing); 10 mM Tris-HCl pH 7.5, 50 mM NaCl, 1 mM DTT, 4% glycerol, room temperature, 30 min; GST-TFs on glutathione beads, 16-mer random dsDNA library, 0.1% formaldehyde crosslink after washing; high values mean tight binding
Holding throughout (conditions): protein: recombinant; tags: N-terminal GST; dsDNA, one strand shown

Assay [1] addresses T1, FLI1 (Homo sapiens, UniProt Q01543 1-452).
T1 sequence: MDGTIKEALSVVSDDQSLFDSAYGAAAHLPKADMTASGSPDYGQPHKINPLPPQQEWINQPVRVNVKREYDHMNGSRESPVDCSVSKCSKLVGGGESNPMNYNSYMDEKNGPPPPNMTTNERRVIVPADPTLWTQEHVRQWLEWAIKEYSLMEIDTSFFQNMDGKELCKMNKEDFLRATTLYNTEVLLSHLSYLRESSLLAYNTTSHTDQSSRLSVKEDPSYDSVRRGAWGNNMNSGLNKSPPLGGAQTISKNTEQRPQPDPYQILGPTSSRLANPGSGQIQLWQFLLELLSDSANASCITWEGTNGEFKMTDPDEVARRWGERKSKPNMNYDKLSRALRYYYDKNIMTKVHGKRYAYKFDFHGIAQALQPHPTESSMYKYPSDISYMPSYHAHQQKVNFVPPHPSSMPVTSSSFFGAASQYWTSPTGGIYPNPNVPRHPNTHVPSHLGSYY
In a few lines: (§1)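 Human transcription factors were made in yeast as GST fusions, captured on glutathione beads and barcoded with DNA. With a tag-only sample included, the pool was incubated with 200 nmole of a random double-stranded 16-mer DNA library in Tris/NaCl/DTT/glycerol buffer at room temperature for 30 min, then crosslinked with 0.1% formaldehyde after washing, ligated by proximity, amplified and sequenced. For binding signal, each hexamer's read frequency for a factor is divided by its frequency for the tag-only sample.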

The target in assay [2] is T2, ELK1 (Homo sapiens, UniProt P19419 1-428).
T2 sequence: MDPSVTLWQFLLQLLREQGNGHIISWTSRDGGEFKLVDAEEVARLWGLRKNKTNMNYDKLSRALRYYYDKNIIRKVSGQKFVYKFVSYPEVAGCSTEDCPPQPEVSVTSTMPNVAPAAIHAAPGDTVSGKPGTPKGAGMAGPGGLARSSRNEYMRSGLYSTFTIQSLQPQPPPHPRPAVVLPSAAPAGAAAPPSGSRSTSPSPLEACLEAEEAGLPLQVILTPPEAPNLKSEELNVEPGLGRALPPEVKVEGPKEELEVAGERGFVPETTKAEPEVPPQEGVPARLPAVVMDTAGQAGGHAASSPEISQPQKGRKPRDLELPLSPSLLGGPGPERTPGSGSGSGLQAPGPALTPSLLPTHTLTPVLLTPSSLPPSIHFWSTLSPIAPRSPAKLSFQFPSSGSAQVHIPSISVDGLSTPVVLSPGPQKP
In a few lines:
as §1

Assay [3] has as its target T3, GABPA (Homo sapiens, UniProt Q06546 1-454).
T3 sequence: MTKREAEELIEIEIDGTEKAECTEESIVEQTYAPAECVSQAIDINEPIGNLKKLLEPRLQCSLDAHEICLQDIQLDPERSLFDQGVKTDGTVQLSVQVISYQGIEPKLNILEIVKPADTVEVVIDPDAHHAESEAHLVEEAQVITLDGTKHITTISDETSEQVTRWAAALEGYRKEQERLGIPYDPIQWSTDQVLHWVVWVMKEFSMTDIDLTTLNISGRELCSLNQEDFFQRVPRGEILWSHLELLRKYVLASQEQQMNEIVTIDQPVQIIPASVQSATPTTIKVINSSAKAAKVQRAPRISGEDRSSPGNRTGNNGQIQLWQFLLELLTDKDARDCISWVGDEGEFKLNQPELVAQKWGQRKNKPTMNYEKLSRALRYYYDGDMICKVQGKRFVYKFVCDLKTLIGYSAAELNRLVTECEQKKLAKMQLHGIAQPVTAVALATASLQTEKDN
The method, boiled down:
as §1

The target in assay [4] is T4, ERG (Homo sapiens, UniProt P11308 1-479).
T4 sequence: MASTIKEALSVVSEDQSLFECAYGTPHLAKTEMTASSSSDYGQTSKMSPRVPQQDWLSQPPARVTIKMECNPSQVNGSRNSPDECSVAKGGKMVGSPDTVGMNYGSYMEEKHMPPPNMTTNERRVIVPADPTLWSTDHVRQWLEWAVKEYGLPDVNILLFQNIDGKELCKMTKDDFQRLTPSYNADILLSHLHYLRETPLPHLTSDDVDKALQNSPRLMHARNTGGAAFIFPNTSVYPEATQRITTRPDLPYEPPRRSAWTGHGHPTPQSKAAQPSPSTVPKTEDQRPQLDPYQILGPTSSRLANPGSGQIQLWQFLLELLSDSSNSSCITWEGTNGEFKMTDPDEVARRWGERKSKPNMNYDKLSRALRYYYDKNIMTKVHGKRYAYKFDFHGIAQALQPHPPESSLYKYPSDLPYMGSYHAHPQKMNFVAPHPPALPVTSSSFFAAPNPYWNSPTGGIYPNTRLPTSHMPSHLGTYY
In a few lines:
as §1

Assay [5] addresses ELF1 (Homo sapiens, UniProt P32519 1-619). The method, boiled down:
as §1

The target in assay [6] is SPIB (Homo sapiens, UniProt Q01892 1-262). The method, boiled down: as §1
SPIB, sequence (Q01892 whole entry): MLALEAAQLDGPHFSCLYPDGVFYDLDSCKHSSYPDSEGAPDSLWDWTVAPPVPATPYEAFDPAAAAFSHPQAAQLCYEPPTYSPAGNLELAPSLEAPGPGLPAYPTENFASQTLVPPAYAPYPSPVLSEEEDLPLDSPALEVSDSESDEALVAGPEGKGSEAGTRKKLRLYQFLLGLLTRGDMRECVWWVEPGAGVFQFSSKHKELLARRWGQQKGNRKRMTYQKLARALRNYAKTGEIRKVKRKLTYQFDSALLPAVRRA
In assay [7] the target is T5, ELK3 (Homo sapiens, UniProt P41970 1-407).
T5 sequence: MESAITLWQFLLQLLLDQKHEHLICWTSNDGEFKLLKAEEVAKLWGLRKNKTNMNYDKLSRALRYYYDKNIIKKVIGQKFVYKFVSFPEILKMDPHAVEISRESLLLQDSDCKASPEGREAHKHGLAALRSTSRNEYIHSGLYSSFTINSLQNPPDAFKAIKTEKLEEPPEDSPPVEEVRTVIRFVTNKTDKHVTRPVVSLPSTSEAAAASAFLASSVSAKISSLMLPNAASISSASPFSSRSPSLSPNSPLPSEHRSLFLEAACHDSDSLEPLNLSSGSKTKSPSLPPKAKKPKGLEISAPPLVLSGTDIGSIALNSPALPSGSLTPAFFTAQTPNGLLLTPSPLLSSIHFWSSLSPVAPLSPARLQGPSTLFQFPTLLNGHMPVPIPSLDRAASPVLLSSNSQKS
The method, boiled down:
as §1

The target in assay [8] is ELF4 (Homo sapiens, UniProt Q99607 1-663). In a few lines:
as §1

The target in assay [9] is T6, ELK4 (Homo sapiens, UniProt P28324-2 1-405).
T6 sequence: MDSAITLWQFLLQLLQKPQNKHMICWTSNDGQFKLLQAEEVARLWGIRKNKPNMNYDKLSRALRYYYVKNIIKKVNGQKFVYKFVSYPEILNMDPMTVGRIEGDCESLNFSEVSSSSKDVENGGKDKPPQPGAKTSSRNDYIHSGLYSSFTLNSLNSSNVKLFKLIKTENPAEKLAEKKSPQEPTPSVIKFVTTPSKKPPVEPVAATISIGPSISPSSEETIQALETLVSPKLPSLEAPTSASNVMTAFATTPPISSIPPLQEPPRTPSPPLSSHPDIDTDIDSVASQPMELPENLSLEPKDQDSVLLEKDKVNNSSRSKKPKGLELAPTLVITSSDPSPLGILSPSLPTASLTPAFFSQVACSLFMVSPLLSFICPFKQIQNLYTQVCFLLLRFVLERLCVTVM
In a few lines: as §1

Assay [10] has as its target T7, ETV2 (Homo sapiens, UniProt O00321 1-342).
T7 sequence: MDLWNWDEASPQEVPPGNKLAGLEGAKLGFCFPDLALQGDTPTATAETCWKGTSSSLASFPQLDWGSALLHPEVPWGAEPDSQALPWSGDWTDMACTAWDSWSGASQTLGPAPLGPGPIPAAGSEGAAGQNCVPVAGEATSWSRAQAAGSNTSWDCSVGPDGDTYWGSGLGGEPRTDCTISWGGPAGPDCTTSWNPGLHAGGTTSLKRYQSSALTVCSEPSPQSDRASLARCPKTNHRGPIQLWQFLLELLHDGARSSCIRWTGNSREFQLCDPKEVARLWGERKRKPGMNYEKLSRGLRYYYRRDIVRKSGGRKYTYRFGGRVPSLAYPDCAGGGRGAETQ
The method, boiled down: as §1

Assay [11] addresses T8, ELF3 (Homo sapiens, UniProt P78545 1-371).
T8 sequence: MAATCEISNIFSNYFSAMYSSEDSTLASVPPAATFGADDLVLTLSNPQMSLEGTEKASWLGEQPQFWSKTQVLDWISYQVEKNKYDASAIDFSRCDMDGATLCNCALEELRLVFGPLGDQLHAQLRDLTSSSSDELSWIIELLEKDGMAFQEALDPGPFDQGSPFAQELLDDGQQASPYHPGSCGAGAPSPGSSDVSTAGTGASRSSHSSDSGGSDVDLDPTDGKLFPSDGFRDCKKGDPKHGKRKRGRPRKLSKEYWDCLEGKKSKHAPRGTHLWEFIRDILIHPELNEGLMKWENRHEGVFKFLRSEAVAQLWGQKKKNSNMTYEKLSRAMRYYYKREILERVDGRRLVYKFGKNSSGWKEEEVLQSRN
The method, boiled down:
as §1

Assay [12] deals with ETV1 (Homo sapiens, UniProt P50549 1-477). The method, boiled down:
as §1

The target in assay [13] is T9, ETV3L (Homo sapiens, UniProt Q6ZN32 1-361).
T9 sequence: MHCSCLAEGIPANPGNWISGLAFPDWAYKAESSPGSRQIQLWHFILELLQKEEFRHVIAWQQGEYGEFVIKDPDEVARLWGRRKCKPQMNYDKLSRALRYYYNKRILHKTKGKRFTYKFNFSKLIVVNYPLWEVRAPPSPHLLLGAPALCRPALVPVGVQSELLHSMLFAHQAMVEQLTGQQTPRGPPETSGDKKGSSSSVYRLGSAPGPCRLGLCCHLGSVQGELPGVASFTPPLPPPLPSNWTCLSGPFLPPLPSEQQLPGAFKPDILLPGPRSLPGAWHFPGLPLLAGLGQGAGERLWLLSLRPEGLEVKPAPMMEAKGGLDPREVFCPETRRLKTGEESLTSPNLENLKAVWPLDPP
The method, boiled down: as §1

In assay [14] the target is T10, ETS2 (Homo sapiens, UniProt P15036 1-469).
T10 sequence: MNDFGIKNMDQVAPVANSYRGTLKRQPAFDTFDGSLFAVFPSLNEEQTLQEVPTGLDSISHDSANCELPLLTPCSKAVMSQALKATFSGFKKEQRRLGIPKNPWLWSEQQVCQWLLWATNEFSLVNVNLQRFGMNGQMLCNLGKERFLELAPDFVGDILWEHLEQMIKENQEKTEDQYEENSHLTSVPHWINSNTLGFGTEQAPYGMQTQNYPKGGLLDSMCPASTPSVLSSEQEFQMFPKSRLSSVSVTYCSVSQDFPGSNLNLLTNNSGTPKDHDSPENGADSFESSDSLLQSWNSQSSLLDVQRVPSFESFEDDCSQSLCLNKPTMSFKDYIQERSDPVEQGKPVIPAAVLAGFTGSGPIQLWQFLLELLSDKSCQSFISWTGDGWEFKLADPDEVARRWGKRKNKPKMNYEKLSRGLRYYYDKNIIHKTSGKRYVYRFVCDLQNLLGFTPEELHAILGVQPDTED
In a few lines: as §1

Assay [15] deals with T11, ETV7 (Homo sapiens, UniProt Q9Y603 1-341).
T11 sequence: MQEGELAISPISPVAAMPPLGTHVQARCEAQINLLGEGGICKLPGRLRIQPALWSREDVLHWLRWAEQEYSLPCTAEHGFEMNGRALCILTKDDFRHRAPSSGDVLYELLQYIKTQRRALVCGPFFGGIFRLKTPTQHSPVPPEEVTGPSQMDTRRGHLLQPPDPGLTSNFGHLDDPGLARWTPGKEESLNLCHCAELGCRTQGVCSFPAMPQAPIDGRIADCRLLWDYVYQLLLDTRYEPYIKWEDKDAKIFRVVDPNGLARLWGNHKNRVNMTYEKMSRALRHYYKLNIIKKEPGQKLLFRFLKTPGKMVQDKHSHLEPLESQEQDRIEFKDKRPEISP
In a few lines: as §1

Assay [16] has as its target T12, ETV3 (Homo sapiens, UniProt P41162-2 1-143).
T12 sequence: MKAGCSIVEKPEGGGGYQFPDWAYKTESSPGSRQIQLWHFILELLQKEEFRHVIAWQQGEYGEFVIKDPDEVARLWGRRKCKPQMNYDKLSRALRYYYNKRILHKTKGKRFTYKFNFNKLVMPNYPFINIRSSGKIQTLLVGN
In a few lines:
as §1

In assay [17] the target is ETV6 (Homo sapiens, UniProt P41212 1-452). The method, boiled down: as §1
ETV6, sequence (P41212 whole entry): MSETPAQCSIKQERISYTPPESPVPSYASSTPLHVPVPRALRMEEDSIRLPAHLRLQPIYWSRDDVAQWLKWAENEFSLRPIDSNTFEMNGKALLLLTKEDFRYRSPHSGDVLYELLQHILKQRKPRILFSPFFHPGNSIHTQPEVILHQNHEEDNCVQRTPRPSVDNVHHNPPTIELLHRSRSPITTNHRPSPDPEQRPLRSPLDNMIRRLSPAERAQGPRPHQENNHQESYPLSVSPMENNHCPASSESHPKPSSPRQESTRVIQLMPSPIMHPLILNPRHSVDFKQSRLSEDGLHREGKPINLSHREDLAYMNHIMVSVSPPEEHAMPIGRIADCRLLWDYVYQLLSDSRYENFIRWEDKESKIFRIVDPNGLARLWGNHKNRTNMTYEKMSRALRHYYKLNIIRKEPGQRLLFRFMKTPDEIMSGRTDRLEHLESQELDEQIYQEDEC

ELF1, sequence (P32519 whole entry): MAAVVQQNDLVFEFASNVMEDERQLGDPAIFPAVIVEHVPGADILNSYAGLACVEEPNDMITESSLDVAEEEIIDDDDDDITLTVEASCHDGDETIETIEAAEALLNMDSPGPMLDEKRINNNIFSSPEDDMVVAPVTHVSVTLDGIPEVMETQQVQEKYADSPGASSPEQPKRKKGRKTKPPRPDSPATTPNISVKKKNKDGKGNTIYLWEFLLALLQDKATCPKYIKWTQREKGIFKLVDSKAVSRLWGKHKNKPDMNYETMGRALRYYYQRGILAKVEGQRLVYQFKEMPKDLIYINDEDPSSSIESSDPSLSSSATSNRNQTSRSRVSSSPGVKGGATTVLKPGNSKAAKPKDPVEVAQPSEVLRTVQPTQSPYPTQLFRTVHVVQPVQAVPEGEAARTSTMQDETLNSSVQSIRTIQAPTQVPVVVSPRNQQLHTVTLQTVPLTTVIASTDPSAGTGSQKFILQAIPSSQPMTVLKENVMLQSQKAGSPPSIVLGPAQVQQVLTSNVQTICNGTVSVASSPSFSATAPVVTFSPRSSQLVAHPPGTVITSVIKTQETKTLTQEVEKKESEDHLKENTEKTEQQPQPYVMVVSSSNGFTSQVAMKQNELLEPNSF
ETV1, sequence (P50549 whole entry): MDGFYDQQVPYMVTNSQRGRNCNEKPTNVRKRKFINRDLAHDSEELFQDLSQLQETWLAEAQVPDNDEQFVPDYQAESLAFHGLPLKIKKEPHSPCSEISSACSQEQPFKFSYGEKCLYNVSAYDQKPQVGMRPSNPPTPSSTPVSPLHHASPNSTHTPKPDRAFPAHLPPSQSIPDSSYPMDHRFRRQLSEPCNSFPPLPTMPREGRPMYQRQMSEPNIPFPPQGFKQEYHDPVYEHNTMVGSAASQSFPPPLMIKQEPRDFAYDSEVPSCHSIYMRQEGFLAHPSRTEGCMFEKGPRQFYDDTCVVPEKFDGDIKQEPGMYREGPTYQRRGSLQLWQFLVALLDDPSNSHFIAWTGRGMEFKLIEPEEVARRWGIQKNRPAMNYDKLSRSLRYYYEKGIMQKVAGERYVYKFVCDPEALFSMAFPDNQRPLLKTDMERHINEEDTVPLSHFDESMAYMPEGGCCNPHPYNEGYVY
ELF4, sequence (Q99607 whole entry): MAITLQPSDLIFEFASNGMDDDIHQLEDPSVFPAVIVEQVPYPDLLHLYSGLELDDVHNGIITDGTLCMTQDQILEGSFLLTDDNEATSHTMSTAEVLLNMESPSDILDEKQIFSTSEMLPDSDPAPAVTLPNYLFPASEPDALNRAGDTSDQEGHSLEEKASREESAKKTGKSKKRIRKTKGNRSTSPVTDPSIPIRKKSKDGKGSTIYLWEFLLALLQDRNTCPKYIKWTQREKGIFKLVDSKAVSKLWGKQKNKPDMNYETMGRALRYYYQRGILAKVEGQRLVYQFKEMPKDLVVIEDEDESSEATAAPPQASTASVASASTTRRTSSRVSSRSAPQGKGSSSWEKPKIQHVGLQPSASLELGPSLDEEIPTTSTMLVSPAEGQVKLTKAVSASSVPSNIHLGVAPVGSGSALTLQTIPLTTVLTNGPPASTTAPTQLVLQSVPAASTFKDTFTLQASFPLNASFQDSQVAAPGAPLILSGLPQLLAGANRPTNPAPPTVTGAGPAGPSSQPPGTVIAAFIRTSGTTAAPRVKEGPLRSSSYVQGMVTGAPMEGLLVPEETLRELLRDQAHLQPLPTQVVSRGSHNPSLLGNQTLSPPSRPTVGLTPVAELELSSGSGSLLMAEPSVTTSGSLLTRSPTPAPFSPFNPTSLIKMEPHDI

Regarding CGCGAT, the binding signal in assay [1] is 1.02 fold enrichment (6-mer frequency, TF over GST control); in assay [2], 1.07 fold enrichment (6-mer frequency, TF over GST control); in assay [3], 1.09 fold enrichment (6-mer frequency, TF over GST control); in assay [4], 1.09 fold enrichment (6-mer frequency, TF over GST control); in [5], 1.06 fold enrichment (6-mer frequency, TF over GST control); in assay [6], 1.03 fold enrichment (6-mer frequency, TF over GST control). Also, the binding signal was 1.07 fold enrichment (6-mer frequency, TF over GST control) in assay [7]; 1.07 fold enrichment (6-mer frequency, TF over GST control) in assay [8]; 1.22 fold enrichment (6-mer frequency, TF over GST control) in [9]; 1.17 fold enrichment (6-mer frequency, TF over GST control) in [10]; 1.15 fold enrichment (6-mer frequency, TF over GST control) in assay [11]; 1.08 fold enrichment (6-mer frequency, TF over GST control) in [12]. Besides, the binding signal is 1.06 fold enrichment (6-mer frequency, TF over GST control) in assay [13]; 1.07 fold enrichment (6-mer frequency, TF over GST control) in assay [14]; 1.05 fold enrichment (6-mer frequency, TF over GST control) in assay [15]; 1.08 fold enrichment (6-mer frequency, TF over GST control) in assay [16]; 1.05 fold enrichment (6-mer frequency, TF over GST control) in assay [17].
